Columns and labels:
[1] = target: T1, Protein kinase C zeta type (Homo sapiens) (UniProt Q05513); conditions: at 1 µM
T1 sequence (whole entry): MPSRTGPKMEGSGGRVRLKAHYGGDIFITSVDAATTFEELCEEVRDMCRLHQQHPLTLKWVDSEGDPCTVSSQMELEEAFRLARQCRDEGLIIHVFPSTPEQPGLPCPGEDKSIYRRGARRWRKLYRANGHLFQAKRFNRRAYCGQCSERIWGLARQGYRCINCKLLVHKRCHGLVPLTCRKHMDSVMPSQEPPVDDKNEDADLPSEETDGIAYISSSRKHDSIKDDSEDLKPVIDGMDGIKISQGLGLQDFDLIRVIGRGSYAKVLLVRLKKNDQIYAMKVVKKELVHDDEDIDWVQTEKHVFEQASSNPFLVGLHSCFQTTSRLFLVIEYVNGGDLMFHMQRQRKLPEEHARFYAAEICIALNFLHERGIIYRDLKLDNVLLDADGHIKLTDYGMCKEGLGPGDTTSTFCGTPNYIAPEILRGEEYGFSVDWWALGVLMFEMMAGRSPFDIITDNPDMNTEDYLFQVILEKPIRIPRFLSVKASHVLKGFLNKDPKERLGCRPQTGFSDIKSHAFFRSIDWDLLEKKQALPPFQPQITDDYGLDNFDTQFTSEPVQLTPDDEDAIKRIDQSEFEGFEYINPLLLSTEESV

[2] = target: T2, Mitogen-activated protein kinase kinase kinase 5 (Homo sapiens) (UniProt Q99683); conditions: at 10 µM
T2 sequence (whole entry): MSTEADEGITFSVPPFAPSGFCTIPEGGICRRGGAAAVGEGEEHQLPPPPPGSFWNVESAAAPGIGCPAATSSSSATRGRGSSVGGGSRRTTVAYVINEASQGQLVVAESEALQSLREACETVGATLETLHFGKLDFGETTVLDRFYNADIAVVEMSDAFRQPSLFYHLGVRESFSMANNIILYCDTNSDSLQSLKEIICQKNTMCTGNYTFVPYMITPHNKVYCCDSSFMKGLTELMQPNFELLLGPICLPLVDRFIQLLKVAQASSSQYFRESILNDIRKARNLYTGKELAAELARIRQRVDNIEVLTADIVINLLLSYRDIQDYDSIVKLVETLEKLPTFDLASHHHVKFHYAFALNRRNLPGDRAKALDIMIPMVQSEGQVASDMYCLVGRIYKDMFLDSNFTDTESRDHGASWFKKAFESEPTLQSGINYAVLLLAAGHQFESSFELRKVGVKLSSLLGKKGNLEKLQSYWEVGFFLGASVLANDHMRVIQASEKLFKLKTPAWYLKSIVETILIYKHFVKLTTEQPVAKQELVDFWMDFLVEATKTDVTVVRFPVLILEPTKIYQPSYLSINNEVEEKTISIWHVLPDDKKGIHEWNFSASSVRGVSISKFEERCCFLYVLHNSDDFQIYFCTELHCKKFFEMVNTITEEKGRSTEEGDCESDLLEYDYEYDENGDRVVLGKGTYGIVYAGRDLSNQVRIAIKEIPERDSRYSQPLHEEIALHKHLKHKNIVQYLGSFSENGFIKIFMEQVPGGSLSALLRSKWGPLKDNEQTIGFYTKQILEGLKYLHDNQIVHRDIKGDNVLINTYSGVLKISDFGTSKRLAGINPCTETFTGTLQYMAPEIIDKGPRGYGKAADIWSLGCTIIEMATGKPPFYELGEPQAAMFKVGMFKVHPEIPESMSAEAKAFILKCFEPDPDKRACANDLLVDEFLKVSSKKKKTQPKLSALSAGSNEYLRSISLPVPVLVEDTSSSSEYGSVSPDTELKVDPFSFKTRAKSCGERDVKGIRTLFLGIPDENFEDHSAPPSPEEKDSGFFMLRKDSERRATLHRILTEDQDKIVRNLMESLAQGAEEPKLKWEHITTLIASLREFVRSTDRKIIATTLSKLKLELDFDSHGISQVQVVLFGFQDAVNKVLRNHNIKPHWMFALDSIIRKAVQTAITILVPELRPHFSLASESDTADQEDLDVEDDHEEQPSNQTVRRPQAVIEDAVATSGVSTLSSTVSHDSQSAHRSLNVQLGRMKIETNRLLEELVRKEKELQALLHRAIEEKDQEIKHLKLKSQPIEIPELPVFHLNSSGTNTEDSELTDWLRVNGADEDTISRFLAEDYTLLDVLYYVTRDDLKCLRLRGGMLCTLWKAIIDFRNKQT

[3] = target: T3, Aurora kinase A (Homo sapiens) (UniProt O14965); conditions: at 1 µM
T3 sequence (whole entry): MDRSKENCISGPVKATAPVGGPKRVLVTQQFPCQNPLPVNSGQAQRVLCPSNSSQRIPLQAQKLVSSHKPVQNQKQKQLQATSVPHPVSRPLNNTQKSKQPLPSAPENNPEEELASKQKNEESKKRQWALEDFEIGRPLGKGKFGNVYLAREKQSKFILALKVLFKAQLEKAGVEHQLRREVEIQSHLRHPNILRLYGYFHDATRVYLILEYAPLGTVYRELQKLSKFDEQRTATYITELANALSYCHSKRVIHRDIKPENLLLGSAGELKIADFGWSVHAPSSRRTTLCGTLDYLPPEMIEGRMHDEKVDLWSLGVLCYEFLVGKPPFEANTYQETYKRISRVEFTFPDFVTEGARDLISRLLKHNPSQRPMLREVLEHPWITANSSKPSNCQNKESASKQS

[4] = target: T3, Aurora kinase A (Homo sapiens); conditions: at 10 µM
[5] = target: Aurora kinase B (Homo sapiens) (UniProt Q96GD4); conditions: at 1 µM
Sequence of Aurora kinase B (Homo sapiens) (Q96GD4 whole entry): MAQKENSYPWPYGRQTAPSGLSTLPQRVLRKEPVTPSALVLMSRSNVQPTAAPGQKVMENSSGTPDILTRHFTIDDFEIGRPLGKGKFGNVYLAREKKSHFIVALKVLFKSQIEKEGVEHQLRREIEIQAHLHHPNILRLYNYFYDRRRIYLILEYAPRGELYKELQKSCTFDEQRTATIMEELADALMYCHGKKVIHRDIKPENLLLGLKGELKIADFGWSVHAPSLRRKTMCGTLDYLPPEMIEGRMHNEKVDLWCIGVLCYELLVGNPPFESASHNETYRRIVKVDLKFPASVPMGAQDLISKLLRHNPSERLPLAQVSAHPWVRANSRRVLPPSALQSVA

[6] = target: Aurora kinase B (Homo sapiens) (UniProt Q96GD4); conditions: at 10 µM
[7] = target: Tyrosine-protein kinase ABL1 (Homo sapiens) (UniProt P00519); conditions: at 1 µM
Sequence of Tyrosine-protein kinase ABL1 (Homo sapiens) (P00519 whole entry): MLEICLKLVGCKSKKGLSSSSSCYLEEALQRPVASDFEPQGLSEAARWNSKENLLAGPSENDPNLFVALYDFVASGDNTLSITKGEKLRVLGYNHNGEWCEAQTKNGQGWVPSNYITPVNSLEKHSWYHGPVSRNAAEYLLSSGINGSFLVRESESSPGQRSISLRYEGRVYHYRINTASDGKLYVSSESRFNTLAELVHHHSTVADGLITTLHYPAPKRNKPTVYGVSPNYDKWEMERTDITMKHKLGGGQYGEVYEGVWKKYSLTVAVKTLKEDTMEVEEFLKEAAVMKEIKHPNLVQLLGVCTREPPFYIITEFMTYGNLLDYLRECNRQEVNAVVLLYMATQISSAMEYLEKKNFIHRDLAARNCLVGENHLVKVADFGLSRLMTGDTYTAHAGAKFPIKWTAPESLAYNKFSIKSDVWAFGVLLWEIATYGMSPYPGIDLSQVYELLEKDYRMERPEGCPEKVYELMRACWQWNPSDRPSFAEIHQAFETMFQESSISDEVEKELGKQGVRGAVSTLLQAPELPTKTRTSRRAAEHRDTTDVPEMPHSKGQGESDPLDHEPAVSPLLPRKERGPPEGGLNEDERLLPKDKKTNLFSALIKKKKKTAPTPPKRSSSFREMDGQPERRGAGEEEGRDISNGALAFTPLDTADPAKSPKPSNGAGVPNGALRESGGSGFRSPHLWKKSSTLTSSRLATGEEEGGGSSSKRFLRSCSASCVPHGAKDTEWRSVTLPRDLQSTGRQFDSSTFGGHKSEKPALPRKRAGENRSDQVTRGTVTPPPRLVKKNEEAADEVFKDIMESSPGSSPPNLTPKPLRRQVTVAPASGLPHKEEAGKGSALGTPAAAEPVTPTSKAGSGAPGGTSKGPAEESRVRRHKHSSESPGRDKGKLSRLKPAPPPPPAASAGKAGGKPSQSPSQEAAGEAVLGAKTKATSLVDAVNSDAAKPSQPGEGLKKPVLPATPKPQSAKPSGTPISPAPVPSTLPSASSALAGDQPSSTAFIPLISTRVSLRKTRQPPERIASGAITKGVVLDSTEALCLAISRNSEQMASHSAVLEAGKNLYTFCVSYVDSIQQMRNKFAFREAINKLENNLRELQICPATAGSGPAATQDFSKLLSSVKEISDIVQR

[8] = target: Tyrosine-protein kinase ABL1 (Homo sapiens) (UniProt P00519); conditions: at 10 µM
[9] = target: Tyrosine-protein kinase ABL2 (Homo sapiens) (UniProt P42684); conditions: at 1 µM
Sequence of Tyrosine-protein kinase ABL2 (Homo sapiens) (P42684 whole entry): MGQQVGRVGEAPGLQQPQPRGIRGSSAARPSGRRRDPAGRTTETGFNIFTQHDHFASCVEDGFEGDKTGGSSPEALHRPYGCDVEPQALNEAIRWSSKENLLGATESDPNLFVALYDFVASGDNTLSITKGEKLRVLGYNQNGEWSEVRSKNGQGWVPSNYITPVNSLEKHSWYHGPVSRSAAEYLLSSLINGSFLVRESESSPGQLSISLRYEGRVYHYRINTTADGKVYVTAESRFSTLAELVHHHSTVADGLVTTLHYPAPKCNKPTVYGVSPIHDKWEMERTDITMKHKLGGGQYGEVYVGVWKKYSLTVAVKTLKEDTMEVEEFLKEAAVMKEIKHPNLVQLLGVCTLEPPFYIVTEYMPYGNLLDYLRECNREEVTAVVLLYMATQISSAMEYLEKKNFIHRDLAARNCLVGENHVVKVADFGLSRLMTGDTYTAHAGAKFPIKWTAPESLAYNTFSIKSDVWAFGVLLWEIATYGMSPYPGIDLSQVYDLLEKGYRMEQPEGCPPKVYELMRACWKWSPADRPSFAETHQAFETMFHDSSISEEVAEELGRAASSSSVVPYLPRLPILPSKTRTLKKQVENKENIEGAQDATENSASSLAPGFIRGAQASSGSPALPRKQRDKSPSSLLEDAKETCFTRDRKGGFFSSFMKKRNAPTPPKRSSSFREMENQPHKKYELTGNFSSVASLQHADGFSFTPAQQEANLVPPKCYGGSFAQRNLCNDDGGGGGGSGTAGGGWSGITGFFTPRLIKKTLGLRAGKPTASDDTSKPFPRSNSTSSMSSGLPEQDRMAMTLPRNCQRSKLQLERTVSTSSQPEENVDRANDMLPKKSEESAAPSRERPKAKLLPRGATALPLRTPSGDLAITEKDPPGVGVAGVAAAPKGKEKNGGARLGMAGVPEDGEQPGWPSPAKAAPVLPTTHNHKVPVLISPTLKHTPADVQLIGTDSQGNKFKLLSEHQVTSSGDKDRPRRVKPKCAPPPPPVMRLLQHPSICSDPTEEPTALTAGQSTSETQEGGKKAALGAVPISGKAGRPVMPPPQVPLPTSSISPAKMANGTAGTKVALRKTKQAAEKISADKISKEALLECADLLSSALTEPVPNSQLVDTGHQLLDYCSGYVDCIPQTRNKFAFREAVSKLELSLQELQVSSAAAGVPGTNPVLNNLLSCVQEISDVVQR

[10] = target: Tyrosine-protein kinase ABL2 (Homo sapiens) (UniProt P42684); conditions: at 10 µM

| SMILES | residual activity [1] | residual activity [2] [%] | residual activity [3] [%] | residual activity [4] [%] | residual activity [5] [%] | residual activity [6] [%] | residual activity [7] [%] | residual activity [8] [%] | residual activity [9] [%] | residual activity [10] [%] |
| --- | --- | --- | --- | --- | --- | --- | --- | --- | --- | --- |
| Cn1c2ccccc2c2c3c(c4c5ccccc5n(CCC#N)c4c21)CNC3=O | 102% (inactive) | 16 | 4 | 19 | 0 | 1 |  |  |  |  |
| COc1cc2nccc(Oc3ccc(NC(=S)NC(=O)c4ccccc4C)cc3)c2cc1OC |  | 77 | 0 | 1 | 2 | -1 | 22 | 9 | 50 | 18 |
| COc1cc2ncnc(Nc3cccc(Cl)c3)c2cc1OC |  | 106 |  | 49 | 64 | 8 | 41 | 14 | 48 | 10 |
| Nc1ncnc2c1c(-c1ccc(Oc3ccccc3)cc1)cn2C1CCCC1 | 99% (inactive) | 85 | 35 | 7 | 43 | 6 |  | 6 | 80 | 21 |
| COc1ccc(CNC(=O)Nc2ncc([N+](=O)[O-])s2)cc1 | 104% (inactive) |  |  | 113 |  |  |  |  | 115 |  |
| O=C(O)/C=C/c1cc(Br)c(Br)c(Br)c1Br |  | 91 | 83 | 38 | 60 | 16 | 86 | 40 | 75 | 53 |
| COc1ccc(-c2cnc3c(-c4ccsc4)cnn3c2)cc1 |  | 88 |  |  |  |  | 76 | 97 | 88 | 94 |
| O=C1Nc2ccc(Cl)cc2/C1=C/c1cc(Cl)c(O)c(Cl)c1 |  | 87 | 57 | 24 | 51 | 2 | 77 | 42 | 80 | 42 |
| CCCCc1c(-c2ccc(O)cc2)[nH]c2nccnc12 |  | 83 | 6 | 20 | 2 | 0 | 81 | 44 | 75 | 60 |
| N#C/C(=C1/Nc2ccccc2S1)c1ccnc(NCCc2cccnc2)n1 |  | 79 | 64 | 48 |  |  | 115 | 80 | 99 | 76 |
| O=C(c1ccccc1)c1ccc(N2CCOCC2)cc1O |  | 95 | 77 | 91 | 86 | 65 | 94 | 82 | 98 | 98 |
| CCCCc1c(-c2ccc(OC)cc2)[nH]c2nccnc12 | 114% (inactive) |  | 9 | 13 | 1 | -1 | 74 | 80 | 59 | 53 |
| NC(=O)Nc1sc(-c2ccc(F)cc2)cc1C(N)=O | 114% (inactive) |  | 32 | 3 | 1 | 2 | 63 | 32 | 71 | 19 |
| COc1cc2c(cc1OC)-c1n[nH]c(Nc3cccc(F)c3)c1C2 | 111% (inactive) |  | 47 | 22 | 43 | 6 |  |  |  |  |
| COc1cc2nccc(Oc3ccc(NC(=O)Nc4cc(C)on4)c(Cl)c3)c2cc1OC | 108% (inactive) |  | 7 | 7 | 3 | 1 |  |  | -2 | -1 |
| CCN(CC)CCNC(=O)c1c(C)[nH]c(/C=C2\C(=O)Nc3ccc(Cl)cc32)c1C |  | 43 | 47 | 30 | 7 | 1 | 23 | 0 | 47 | 7 |
| Nc1ncnc2c1cnn2-c1ccccc1 |  | 101 |  | 95 |  | 68 | 100 | 76 |  |  |
| c1ccc(-c2cnc(Nc3ccc(OCCN4CCCC4)cc3)s2)cc1 | 106% (inactive) |  |  |  | 67 | 18 | 61 | 11 | 46 | 8 |
| Nc1n[nH]c2nc3ccccc3nc12 |  | 75 | 91 | 77 | 77 | 26 | 85 | 73 | 87 | 83 |
| O=c1cc(N2CCOCC2)oc2c1ccc1ccccc12 | 109% (inactive) | 94 | 125 | 108 | 110 | 90 | 99 |  |  |  |
| O=C(NC(NC(=S)Nc1ccc(F)c([N+](=O)[O-])c1)C(Cl)(Cl)Cl)C(c1ccccc1)c1ccccc1 (stereo not given) | 102% (inactive) |  | 83 | 69 |  | 69 |  | 77 |  | 93 |
| O=C1NC(=O)c2c1c1c3ccccc3[nH]c1n1cncc21 |  | 96 | 14 | 1 | 3 | 0 | 80 | 62 | 91 | 56 |

Reference: ChEMBL document CHEMBL2218924, “A broad activity screen in support of a chemogenomic map for kinase signalling research and drug discovery” (Biochem J, 2013)
